In PubChem BioAssay:
Inconclusive results are not listed. For some of these results: Potency and affinity values are given separately. Active and inactive are the calls of the source. Unless noted, how the calls were made is not given here.

What was measured:
[1] = antimalarial activity against Dd2 strain (AID 2302;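 active means growth inhibition above 50% at the single 2 µM test dose, taken to imply half-maximal potency below 2 µM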;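 further: 0% = DMSO untreated growth and 100% = chloroquine plus artemisinin killed control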); conditions: P. falciparum Dd2 in RBCs, LDH growth readout, 72 h; at 2 µM; stronger effect = higher value
[2] = HepG2 cytotoxicity, primary screen, cytotoxicity control for P. falciparum antimalarial project, cell-based, ATP luminescence (AID 2303;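 active means inhibition above 50%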;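 further: 0% = DMSO wells and 100% = digitonin-killed cells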); conditions: HepG2 viability, 24-48 h, at 10 µM, stronger effect = higher value
[3] = molecular target: L-lactate dehydrogenase (Plasmodium falciparum (isolate CDC / Honduras)) (UniProt Q27743); experiment: PfLDH activity inhibition – cell lysate, 3D7 strain, counter-screen for P. falciparum growth inhibition project (AID 2304);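 further: 0% = vehicle and 100% = reference inhibitor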; conditions: P. falciparum 3D7 crude extract, LDH APAD/NBT absorbance; at 2 µM; stronger effect = higher value
Chain of L-lactate dehydrogenase (Plasmodium falciparum (isolate CDC / Honduras)) (Q27743 whole entry, looked up): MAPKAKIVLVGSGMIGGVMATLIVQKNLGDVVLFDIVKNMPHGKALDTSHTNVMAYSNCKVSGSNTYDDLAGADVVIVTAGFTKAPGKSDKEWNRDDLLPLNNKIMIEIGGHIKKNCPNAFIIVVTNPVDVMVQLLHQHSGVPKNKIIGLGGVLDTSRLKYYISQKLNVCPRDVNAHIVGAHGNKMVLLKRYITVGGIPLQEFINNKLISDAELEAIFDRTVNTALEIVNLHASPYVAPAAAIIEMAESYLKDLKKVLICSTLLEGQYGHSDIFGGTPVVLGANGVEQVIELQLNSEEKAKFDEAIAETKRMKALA

[4] = inhibition of 3D7 malaria parasite growth – strain 3D7 (AID 2306);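 further: 0% = DMSO wells and 100% = chloroquine plus artemisinin control wells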; conditions: P. falciparum 3D7 erythrocytic growth, LDH absorbance, 72 h; at 2 µM; stronger effect = higher value
[5] = molecular target: Protein kinase 7 (PK7), Plasmodium falciparum 3D7 (PF3D7_0213400) (UniProt Q7YTF7); experiment: inhibition of Plasmodium PK7 catalytic activity – biochemical, TCAMS antimalarial set, Kinase-Glo luminescence (AID 1159587); conditions: recombinant PfPK7, Kinase-Glo ATP depletion luminescence
Chain of Protein kinase 7 (PK7), Plasmodium falciparum 3D7 (PF3D7_0213400) (Q7YTF7 1-343): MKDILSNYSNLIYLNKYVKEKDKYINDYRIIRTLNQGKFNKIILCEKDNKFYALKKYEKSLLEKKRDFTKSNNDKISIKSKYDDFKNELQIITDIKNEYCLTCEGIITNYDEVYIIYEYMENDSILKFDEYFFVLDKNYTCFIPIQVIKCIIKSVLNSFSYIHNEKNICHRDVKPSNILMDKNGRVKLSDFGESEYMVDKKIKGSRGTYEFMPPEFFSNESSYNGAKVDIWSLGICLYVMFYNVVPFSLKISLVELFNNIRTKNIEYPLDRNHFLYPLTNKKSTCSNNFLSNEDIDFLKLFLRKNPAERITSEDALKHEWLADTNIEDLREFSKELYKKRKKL

[6] = molecular target: Calcium-dependent protein kinase 4 (Plasmodium falciparum (isolate 3D7)) (UniProt Q8IBS5); experiment: PfCDPK4 kinase inhibitors, biochemical, TCAMS library (AID 1159588; cut-off not given, nearly all actives have IC50 up to about 0.91 µM); conditions: recombinant PfCDPK4, Kinase-Glo ATP depletion luminescence
Chain of Calcium-dependent protein kinase 4 (Plasmodium falciparum (isolate 3D7)) (Q8IBS5 whole entry, looked up): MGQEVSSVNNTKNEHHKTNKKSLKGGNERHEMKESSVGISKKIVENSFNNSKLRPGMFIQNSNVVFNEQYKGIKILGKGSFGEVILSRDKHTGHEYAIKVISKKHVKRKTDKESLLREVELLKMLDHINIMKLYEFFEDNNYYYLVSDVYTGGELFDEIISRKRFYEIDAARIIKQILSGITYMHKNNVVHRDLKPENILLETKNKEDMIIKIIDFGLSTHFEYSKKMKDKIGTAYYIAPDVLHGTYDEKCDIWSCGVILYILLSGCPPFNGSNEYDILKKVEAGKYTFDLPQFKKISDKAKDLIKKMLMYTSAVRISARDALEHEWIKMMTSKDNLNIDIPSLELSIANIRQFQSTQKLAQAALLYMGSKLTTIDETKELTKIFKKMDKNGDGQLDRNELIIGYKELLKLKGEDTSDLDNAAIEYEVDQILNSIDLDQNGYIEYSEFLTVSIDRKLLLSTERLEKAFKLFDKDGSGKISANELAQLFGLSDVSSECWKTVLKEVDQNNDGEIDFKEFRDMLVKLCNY

[7] = molecular target: Plasmodium falciparum protein kinase 6 (PK6, PF3D7_1337100) (UniProt Q8IDW1); experiment: PfPK6 kinase inhibitors, biochemical, TCAMS library (AID 1159586); conditions: recombinant PfPK6, Kinase-Glo ATP depletion luminescence
Chain of Plasmodium falciparum protein kinase 6 (PK6, PF3D7_1337100) (Q8IDW1 1-305): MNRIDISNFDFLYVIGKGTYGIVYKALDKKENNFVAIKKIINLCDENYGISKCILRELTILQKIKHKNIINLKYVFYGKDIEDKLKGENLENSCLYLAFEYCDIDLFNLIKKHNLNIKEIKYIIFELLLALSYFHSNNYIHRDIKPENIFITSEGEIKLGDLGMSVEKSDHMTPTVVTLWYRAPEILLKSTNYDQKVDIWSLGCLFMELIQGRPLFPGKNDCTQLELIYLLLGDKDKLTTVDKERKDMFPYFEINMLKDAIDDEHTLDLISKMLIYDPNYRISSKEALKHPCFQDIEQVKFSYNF

[8] = growth inhibition of DIPG glioma cells, dose response, cell-based, SU-DIPG-XVII, MIPE5.0, CellTiter-Glo, qHTS (AID 1347060; cut-off not given, nearly all actives have AC50 up to about 26 µM;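 further: cells exposed to compound for 48 hours before viability readout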); conditions: SU-DIPG-XVII viability, CellTiter-Glo ATP luminescence
[9] = growth inhibition of DIPG glioma cells, dose response, cell-based, JHH-DIPG-1, MIPE4.0, CellTiter-Glo, qHTS (AID 1347062; cut-off not given, nearly all actives have AC50 up to about 27 µM;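 further: cells exposed to compound for two days before readout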); conditions: JHH-DIPG-1 viability, CellTiter-Glo ATP luminescence
[10] = growth inhibition of DIPG glioma cells, dose response, cell-based, SU-DIPG-IV, MIPE4.0, CellTiter-Glo, qHTS (AID 1347063; cut-off not given, nearly all actives have AC50 up to about 30 µM;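 further: compound exposure lasted 48 hours before the viability readout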); conditions: SU-DIPG-IV viability, CellTiter-Glo ATP luminescence
[11] = viability loss in pontine glioma line – cell-based, SU-DIPG-XXV, MIPE5.0, CellTiter-Glo, qHTS, dose response (AID 1347065; cut-off not given, nearly all actives have AC50 up to about 26 µM;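 further: cells exposed to compound for 48 hours before ATP readout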); conditions: CellTiter-Glo ATP luminescence
[12] = SU-DIPG-VI glioma cell viability, MIPE4.0 library, CellTiter-Glo luminescence, qHTS (AID 1347066; cut-off not given, nearly all actives have AC50 up to about 30 µM;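 further: cells exposed to compound for 48 hours before readout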); conditions: CellTiter-Glo ATP luminescence
[13] = JHH-DIPG-1 glioma cell viability, MIPE5.0 library, CellTiter-Glo luminescence, qHTS (AID 1347067; cut-off not given, nearly all actives have AC50 up to about 26 µM;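 further: cells exposed to compound for 48 hours before readout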); conditions: JHH-DIPG-1 glioma viability, CellTiter-Glo ATP luminescence
[14] = SU-DIPG-XXV glioma cell viability, MIPE5.0 library, qHTS (AID 1347068; cut-off not given, nearly all actives have IC50 up to about 30 µM;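 further: cells exposed to compound for 48 hours before viability readout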)
[15] = sensitizers of A549 cells to miR-34 induction, primary screen, imaging, A549 dox-inducible miR-34, nuclei and caspase counts (AID 1347080;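 active means compounds whose cell count with miR-34 switched on is under 0.7 times the count with it off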); conditions: A549 miR-34 inducible, Hoechst nuclei count, 48 h
[16] = modifiers of HSF1 nuclear foci, imaging, Selleck Cancer Library (AID 1347162; in the data active means plate-normalised HSF1 focus index below about 0.46); conditions: human cells, at 10 µM; SSMD: measured here: HSF1 foci SSMD mean; cell count: measured here: cell number; plate-normalised HSF1 focus index: stronger effect = lower value
[17] = phospholipid biosynthesis inhibitors in animal cells, primary screen, cell-based, LOPAC library, screen 4 (AID 1347384); conditions: phospholipid biosynthesis inhibition screen, at 10 µM
[18] = viability rescue of complex I mutant cybrids, primary screen, cell-based, galactose medium, ATP luminescence (AID 1645843;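 active means z-score of at least 1.8 in each of two replicates, scored against plate mean and spread of sample wells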;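 further: positive z means more ATP and so rescue of galactose-driven cybrid death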); conditions: complex I mutant cybrid cells, 72 h, stronger effect = higher value
[19] = stronger effect = lower value, cell number ratio, induced over uninduced
[20] = measured here: relative caspase fold change +Dox/-Dox
[21] = measured here: total cells with miR-34 induction, stronger effect = lower value
[22] = measured here: total cells without miR-34 induction

## Cc1cc(Nc2ncc(Cl)c(Nc3ccccc3C(N)=O)n2)n[nH]1
[1]
  growth inhibition: 96% (active)
[2]
  inhibition: 70% (active)
[3]
  inhibition: -1% (inactive)
[4]
  growth inhibition: 98% (active)
[5]
  outcome: inactive
[6]
  outcome: inactive

## OC1CCC(Nc2ccc3ncc(-c4ccc(Cl)cc4)n3n2)CC1 (stereo not given)
[1]
  growth inhibition: 98% (active)
[2]
  inhibition: 57% (active)
[3]
  inhibition: 0% (inactive)
[4]
  growth inhibition: 97% (active)
[7]
  outcome: inactive
[6]
  outcome: inactive

## NCCNC(=O)c1ccc(-c2cnc3[nH]cc(-c4ccc(C(N)=O)cc4)c3c2)cc1
[1]
  growth inhibition: 98% (active)
[2]
  inhibition: 2% (inactive)
[3]
  inhibition: -2% (inactive)
[4]
  growth inhibition: 99% (active)
[5]
  outcome: inactive
[6]
  outcome: inactive

## CN(C)Cc1cccc(-c2cc3c(-c4cnn(C)c4)c(Cl)cnc3[nH]2)c1
[1]
  growth inhibition: 21% (inactive)
[2]
  inhibition: 75% (active)
[3]
  inhibition: -5% (inactive)
[4]
  growth inhibition: 96% (active)
[5]
  outcome: inactive
[6]
  outcome: inactive

## CCn1c(-c2nonc2N)nc2c(-c3ccccc3)ncc(OCCCCNCCc3ncc[nH]3)c21
[1]
  growth inhibition: 42% (inactive)
[2]
  inhibition: 34% (inactive)
[3]
  inhibition: -1% (inactive)
[4]
  growth inhibition: 92% (active)
[7]
  outcome: inactive
[5]
  outcome: inactive

## COc1ccc(Nc2ncc(OC)c(Nc3ccccc3C(N)=O)n2)cc1N1CCN(C)CC1
[1]
  growth inhibition: 96% (active)
[2]
  inhibition: 63% (active)
[3]
  inhibition: 0% (inactive)
[4]
  growth inhibition: 100% (active)
[5]
  outcome: inactive
[6]
  outcome: inactive

## COc1cc(Nc2nccc(-c3c(-c4cccc(NC(=O)c5c(F)cccc5F)c4)nn4ccccc34)n2)cc(OC)c1OC
[1]
  growth inhibition: 98% (active)
[2]
  inhibition: 74% (active)
[3]
  inhibition: 4% (inactive)
[4]
  growth inhibition: 98% (active)
[7]
  outcome: inactive
[5]
  outcome: inactive

## Cc1csc(-c2ncc(OC[C@@H](N)Cc3ccccc3)cc2-c2ccc3n[nH]c(C)c3c2)c1
[1]
  growth inhibition: 35% (inactive)
[2]
  inhibition: 48% (inactive)
[3]
  inhibition: 4% (inactive)
[4]
  growth inhibition: 98% (active)
[7]
  outcome: inactive
[5]
  outcome: inactive

## CCN(CC)CCOc1ccc(Nc2ncc3cc(-c4c(Cl)cccc4Cl)c(=O)n(C)c3n2)cc1
[1]
  growth inhibition: 91% (active)
[2]
  inhibition: 72% (active)
[3]
  inhibition: 1% (inactive)
[4]
  growth inhibition: 90% (active)
[5]
  outcome: inactive
[6]
  outcome: inactive
[8]
  AC50: 417 nM (active)
[9]
  AC50: 2960 nM (active)
[10]
  AC50: 4180 nM (active)
[11]
  AC50: 1860 nM (active)
[12]
  AC50: 20900 nM (active)
[13]
  AC50: 4680 nM (active)
[14]
  IC50: 2950 nM (active)
[15]; [19]
  fold change: 1.1 (inactive)
[15]; [20]
  fold change: 0.543
[15]; [21]
  cell count: 761
[15]; [22]
  cell count: 694
[16]
  SSMD: -11.2
  cell count: 5360
  plate-normalised HSF1 focus index: 0.335 (inactive)
[17]
  outcome: inactive
[18]
  z-score: -1.38 (inactive)

## Cn1c(=O)c(-c2c(Cl)cccc2Cl)cc2cnc(Nc3ccc(N4CCOCC4)cc3)nc21
[1]
  growth inhibition: 97% (active)
[2]
  inhibition: 64% (active)
[3]
  inhibition: 4% (inactive)
[4]
  growth inhibition: 98% (active)
[5]
  outcome: inactive
[6]
  outcome: inactive
[15]; [19]
  fold change: 1.06 (inactive)
[15]; [20]
  fold change: 1.37
[15]; [21]
  cell count: 814
[15]; [22]
  cell count: 768
[17]
  outcome: inactive
[18]
  z-score: -1.38 (inactive)

## CNC(=O)c1ccccc1Nc1nc(Nc2ccc(N3CCOCC3)cc2)ncc1Cl
[1]
  growth inhibition: 97% (active)
[2]
  inhibition: 75% (active)
[3]
  inhibition: -3% (inactive)
[4]
  growth inhibition: 97% (active)
[5]
  outcome: inactive
[6]
  outcome: inactive

## NCCNS(=O)(=O)c1ccc(-c2ccnc3[nH]c(-c4ccncc4)cc23)cc1
[1]
  growth inhibition: 95% (active)
[2]
  inhibition: -10% (inactive)
[3]
  inhibition: 3% (inactive)
[4]
  growth inhibition: 96% (active)
[5]
  outcome: inactive
[6]
  outcome: inactive

## O=C(Nc1cccc(-c2nn3ncccc3c2-c2ccnc(Nc3ccccc3)n2)c1)c1c(F)cccc1F
[1]
  growth inhibition: 96% (active)
[2]
  inhibition: 51% (active)
[3]
  inhibition: 0% (inactive)
[4]
  growth inhibition: 98% (active)
[7]
  outcome: inactive
[5]
  outcome: inactive

## NS(=O)(=O)c1ccc(Nc2nccc(-c3c(-c4cccc(NC(=O)c5c(F)cccc5F)c4)nn4ccccc34)n2)cc1
[1]
  growth inhibition: 89% (active)
[2]
  inhibition: 83% (active)
[3]
  inhibition: -7% (inactive)
[4]
  growth inhibition: 93% (active)
[5]
  outcome: inactive
[6]
  outcome: inactive

## COc1ccc(Nc2ncc(C#N)c(Nc3ccccc3C(N)=O)n2)cc1N1CCN(C)CC1
[1]
  growth inhibition: 97% (active)
[2]
  inhibition: 56% (active)
[3]
  inhibition: -1% (inactive)
[4]
  growth inhibition: 93% (active)
[5]
  outcome: inactive
[6]
  outcome: inactive

## O=C(Nc1c(F)cccc1F)c1cccc(-c2nn3ccccc3c2-c2ccnc(Nc3cccc(-c4cnco4)c3)n2)c1
[1]
  growth inhibition: 94% (active)
[2]
  inhibition: 96% (active)
[3]
  inhibition: -6% (inactive)
[4]
  growth inhibition: 95% (active)
[7]
  outcome: inactive
[5]
  outcome: inactive

## CN1CCN(c2ccc(Nc3nccc(-c4cnn5ncccc45)n3)cc2Cl)CC1
[1]
  growth inhibition: 92% (active)
[2]
  inhibition: 65% (active)
[3]
  inhibition: 0% (inactive)
[4]
  growth inhibition: 95% (active)
[5]
  outcome: inactive
[6]
  outcome: inactive

## Cc1cccc(Nc2nc(N[C@@H]3CCCNC3)nc3cc[nH]c(=O)c23)c1
[1]
  growth inhibition: 98% (active)
[2]
  inhibition: 55% (active)
[3]
  inhibition: 1% (inactive)
[4]
  growth inhibition: 99% (active)
[7]
  outcome: inactive
[5]
  outcome: inactive
